The source of these data is PubChem BioAssay (NCATS).

Test [1] concerns the target Glutathione peroxidase 1 (Homo sapiens) (UniProt P07203). As to the kind of experiment: Primary qHTS Assay for Inhibitors of Recombinant Selenoprotein Glutathione Peroxidase 1 (GPX1) (AID 1845191). For activity, negative = inhibition: % is set by controls: 0 for no effect and ±100 for the full control effect. Note: nearly all actives have a fitted effect of over 65% in size. Note: potency is the fitted concentration of half-maximal effect. Summed up:
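NADPH consumption tracked by fluorescence at 340/450 nm between t=0 and t=15 min, room temperature. Final mix: 10 nM GPX1, 100 nM glutathione reductase, 1 mM GSH, 0.5 mM NADPH, 0.5 mM cumene hydroperoxide, 0.01% BSA; 30 min compound–enzyme preincubation.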
Background: qHTS replaces the single test concentration by a dilution series.

Test [2] addresses Phospholipid hydroperoxide glutathione peroxidase GPX4 (Homo sapiens) (UniProt P36969). As to the kind of experiment: Primary qHTS Assay for Inhibitors of Recombinant Selenoprotein Glutathione Peroxidase 4 (GPX4) (AID 1845192). For activity change, negative = inhibition: series mostly up to about 50 µM; % is set by controls: 0 for no effect and ±100 for the full control effect. Note: nearly all actives have a fitted effect of over 65% in size. Summed up: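 NADPH consumption followed by fluorescence at 340/450 nm, t=0 and after 15 min at room temperature. Reaction started with cumene hydroperoxide (0.5 mM final) after 30 min compound–GPX4 preincubation; final 200 nM GPX4, 100 nM GR, 1 mM GSH, 0.5 mM NADPH.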

The target of test [3] is Luciferin 4-monooxygenase (Photinus pyralis) (UniProt P08659). As to the kind of experiment: Primary firefly luciferase (FLuc) qHTS assay for identification of artifact compounds. (AID 1845220).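 For activity change, negative = inhibition: series mostly up to about 54 µM; plate controls were DMSO vehicle for no effect and no enzyme for full effect.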 Note: nearly all actives have a fitted effect of over 60% in size. Conditions: outcome: dose series up to 54.1 µM unless noted. An outline of the steps: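 Compounds sat 15 min at room temperature with 10 uM luciferin and 10 uM ATP (pH 7.6 Tris acetate). Firefly luciferase (10 nM final) was then added, and luminescence was read 5 min later. Data normalized to no-enzyme and DMSO controls were Hill-fitted.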

The nature of test [4]: Primary fluorescence-based thiol-reactive (MSTI) qHTS assay for identification of artifact compounds. (AID 1845221).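 Note: series mostly up to about 54 µM; thiol-reactive compounds lower the probe fluorescence signal; nearly all actives have a fitted effect of over 65% in size.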 An outline of the steps: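 A multi-concentration qHTS design tested compounds against 4 uM MSTI, pH 7.4 phosphate-buffered saline. Plates were protected from light for 1 h at room temperature before imaging fluorescence.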
Test [5] deals with Nanoluciferase (engineered Oplophorus gracilirostris luciferase). The experiment in a line: Primary Nanoluciferase (NLuc) qHTS assay for identification of artifact compounds. (AID 1845222).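 Note: series mostly up to about 54 µM; 0% = DMSO and -100% = no enzyme.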 An outline of the steps: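 Luminescence from secreted NLuc (filtered, 1:55-diluted S16 cell medium) read 5 min after Nano-Glo substrate; compounds preincubated 15 min, RT. Hill fits of inhibition normalized to DMSO and no-enzyme.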

“And” between values parts separate entries of the source, which are not always exact repeats. Equal entries are not always repeated. Records with an inconclusive call do not appear. More than one record can exist for a structure, and the calls need not agree. The source made the active and inactive calls. Calls come from the whole dose curve; as a rule, active = well fitted curve in the direction sought with a large enough effect; inconclusive = small, poorly fitted or top-dose-only effect, or another doubt; inactive = no such curve, though single readings can be large; an effect the other way counts as inactive or inconclusive.

Phospholipid hydroperoxide glutathione peroxidase GPX4 (Homo sapiens), sequence (P36969 whole entry, looked up): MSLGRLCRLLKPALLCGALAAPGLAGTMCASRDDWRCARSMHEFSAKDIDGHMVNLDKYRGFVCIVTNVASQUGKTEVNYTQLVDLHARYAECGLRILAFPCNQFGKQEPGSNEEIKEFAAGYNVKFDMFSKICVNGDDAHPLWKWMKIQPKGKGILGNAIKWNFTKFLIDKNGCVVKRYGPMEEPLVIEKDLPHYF
Glutathione peroxidase 1 (Homo sapiens), sequence (P07203 whole entry, looked up): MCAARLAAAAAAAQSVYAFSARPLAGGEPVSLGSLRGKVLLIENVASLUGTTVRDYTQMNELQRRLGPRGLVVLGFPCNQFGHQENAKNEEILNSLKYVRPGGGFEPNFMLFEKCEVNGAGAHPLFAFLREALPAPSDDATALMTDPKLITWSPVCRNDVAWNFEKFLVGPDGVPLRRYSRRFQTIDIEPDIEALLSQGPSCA

Regarding `CC(COc1ccccc1)NC(C)C(O)c1ccc(O)cc1` (stereo not drawn), the Potency result in test [1] and in test [2] was “inactive” in each case.
For the molecule `CC(=O)CCC(=O)O`, the Potency result in test [1] and in test [2] was “inactive” each time.
As to `CC1(C)[C@@H]2CC[C@@]1(C)C(=O)C2`, the Potency entry in test [1] and in test [2] was “inactive” each time.
As for `O=C1c2c(O)cccc2Cc2cccc(O)c21`, the Potency entry in test [1] and in test [2] was “inactive” throughout.
Turning to `CCn1cc(C(=O)O)c(=O)c2cnc(N3CCNCC3)nc21`, the Potency entry in test [1] and in test [2] was “inactive” each time.
As for `CN1[C@@H]2CC[C@H]1CC(OC(=O)C(O)c1ccccc1)C2` (stereo partly drawn), the Potency result in test [1] and in test [2] was “inactive” in each case.
For `NCCNCCNCCN`, the Potency entry in test [1] and in test [2] was “inactive” each time.
As to `CCOC(=O)c1ccc(O)cc1`, the Potency entry in test [1] and in test [2] was “inactive” each time.
With `CCCCCCCCCCCCCCCCCCOCC(O)CO` (stereo not drawn), the Potency result in test [1] and in test [2] was “inactive” throughout.
Consider `CCCCN(CCCC)CCCOC(=O)c1ccc(N)cc1`, for which the Potency entry in test [1] and in test [2] was “inactive” throughout.
`O=c1cc[nH]c(=O)[nH]1`: the Potency result in test [1] and in test [2] was “inactive” throughout.
On to `O=Cc1ccccc1C=O`, for which the Potency result in test [1] and in test [2] was “inactive” each time.
In the case of `NCCNCCNCCNCCN`, the outcome in test [1] is “inactive [at 9.52 µM]”; in test [2], “inactive [at 9.73 µM]”.
For `CCN(CC)CCNC(C(=O)OCCC(C)C)c1ccccc1` (stereo not drawn), the Potency result in test [1] and in test [2] was “inactive” each time.
With `NS(=O)(=O)c1cc2c(cc1Cl)NC(CSCc1ccccc1)=NS2(=O)=O`, the Potency result in test [1] and in test [2] was “inactive” in each case.
Regarding `CCCCOC(=O)c1ccc(O)cc1`, the Potency result in test [1] and in test [2] was “inactive” in each case.
Take `N[C@H]1C(O)O[C@H](CO)[C@@H](O)[C@@H]1O` (stereo partly drawn): the Potency result in test [1] and in test [2] was “inactive” each time.
For the molecule `NC(=O)N/N=C/c1ccc([N+](=O)[O-])o1`, the Potency result in test [1] and in test [2] was “inactive” in each case.
As to `Oc1cn2c(n1)Nc1ccc(Cl)c(Cl)c1C2`, the Potency entry in test [1] and in test [2] was “inactive” in each case.
Consider `NC(=O)NC(=O)Cc1ccccc1`, for which the Potency result in test [1] and in test [2] was “inactive” throughout.
As for `O=c1[nH]c(=O)c2[nH]c(=O)[nH]c2[nH]1`, the activity, negative = inhibition in test [1] was -12.4% [at 9.52 µM] (inactive). For the same molecule, in test [2], the activity change, negative = inhibition is -16.1% [at 9.73 µM] (inactive).
Consider `Cc1cc(O)cc2c1O[C@](C)(CCC[C@H](C)CCC[C@H](C)CCCC(C)C)CC2`, for which the Potency result in test [1] and in test [2] was “inactive” in each case.
Turning to `N[C@@H](CSSC[C@H](N)C(=O)O)C(=O)O`, in test [1], the activity, negative = inhibition is -7.33% [at 0.4 µM] (inactive). For the same molecule, the activity change, negative = inhibition in test [2] is -7.83% [at 0.409 µM] (inactive).
For the molecule `Oc1ccc(C(O)CNCCCCCCNCC(O)c2ccc(O)c(O)c2)cc1O` (stereo not drawn), the Potency entry in test [1] and in test [2] was “inactive” throughout.
For the molecule `O=C(O)[C@H](O)c1ccccc1`, the Potency result in test [1] and in test [2] was “inactive” in each case.
Regarding `CC(O)COc1ccccc1` (stereo not drawn), the Potency result in test [1] and in test [2] was “inactive” throughout.
In the case of `OC[C@H]1O[C@@H](O[C@@H]2[C@@H](CO)O[C@](O)(CO)[C@H]2O)[C@H](O)[C@@H](O)[C@H]1O`, the Potency result in test [1] and in test [2] was “inactive” in each case.
On to `Cn1cc[nH]c1=S`, for which the Potency entry in test [1] and in test [2] was “inactive” throughout.
On to `OCc1cc(C(O)CNCCCCCCOCCCCc2ccccc2)ccc1O` (stereo not drawn), for which the Potency entry in test [1] and in test [2] was “inactive” throughout.
Consider `O=C(O)Cc1sc(-c2ccccc2)nc1-c1ccc(Cl)cc1`, for which the Potency result in test [1] and in test [2] was “inactive” throughout.
As for `CCCOC(=O)c1ccccc1`, the Potency entry in test [1] and in test [2] was “inactive” each time.
Consider `CN(N=O)C(=O)N[C@@H]1[C@@H](O)[C@H](O)[C@@H](CO)O[C@@H]1O`, for which the Potency result in test [1] and in test [2] was “inactive” in each case.
Take `CCCCC(CC)COC(=O)c1ccccc1O` (stereo not drawn): the Potency entry in test [1] and in test [2] was “inactive” throughout.
Regarding `COc1cc(C)c(Cc2cnc(N)nc2N)cc1OC`, the Potency result in test [2] is “inactive”.
Turning to `O=C(CCCN1CCN(c2ccccn2)CC1)c1ccc(F)cc1`, the Potency entry in test [1], in test [2] and in test [4] was “inactive” throughout. In addition, the outcome in test [3] and in test [5] was inactive.
As for `COc1ccc2[nH]c(S(=O)Cc3ncc(C)c(OC)c3C)nc2n1` (stereo not drawn), in test [1], the Potency was 9.04 µM (active) and inactive and 11.4 µM (active). Also, the Potency result in test [2] and in test [4] was “inactive” in each case. Besides, the molecule was called inactive in test [3] and in test [5].
Consider `CCCCCCCCCCCCOS(=O)(=O)O`, for which the Potency result in test [1] and in test [2] was “inactive” in each case.
Take `CN1CCOC(c2ccccc2)c2ccccc2C1` (stereo not drawn): the Potency entry in test [1], in test [2] and in test [4] was “inactive” in each case. For the same molecule, the molecule was classed as inactive in test [3] and in test [5].
As for `NC(=O)c1ncn([C@@H]2O[C@H](CO)[C@@H](O)[C@H]2O)c1N`, the Potency result in test [1] and in test [2] was “inactive” each time.
`Nc1ccc(S(=O)(=O)Nc2nccs2)cc1`: the Potency result in test [1], in test [2] and in test [4] was “inactive” in each case. For the same molecule, the result in test [3] and in test [5] was inactive.
Take `CC[C@@]1(c2ccccc2)NC(=O)N(C)C1=O`: the Potency entry in test [1] and in test [2] was “inactive” throughout.
Turning to `CCOC(CN1CCN(CC(C)C(=O)c2ccccc2)CC1)c1ccccc1` (stereo not drawn), the Potency result in test [1] and in test [2] was “inactive” in each case. Also, the call in test [3] and in test [5] was inactive.
For the molecule `CN(C)CCN(Cc1ccccc1)c1ccccn1`, the Potency result in test [2] was “inactive”.
`OCC(O)CN1CCN(c2ccccc2)CC1` (stereo not drawn): the Potency result in test [1], in test [2] and in test [4] was “inactive” each time. In addition, the result in test [3] and in test [5] was inactive.
Take `Cn1c(=O)c2c(ncn2CC2OCCO2)n(C)c1=O`: the Potency result in test [1], in test [2] and in test [4] was “inactive” in each case. The result in test [3] and in test [5] was inactive.
With `CCCCN1CCCC[C@H]1C(=O)Nc1c(C)cccc1C`, the Potency entry in test [1], in test [2] and in test [4] was “inactive” throughout. Further, the result in test [3] and in test [5] was inactive.
